Reference: the supplement of paper PMC10681739
± gives the standard deviation of the averaged measurements. The full ranking holds about 4,000 sequences; the median of “arbitrary fluorescence units” is about 830, and the highest 2% start at about 6,500. Many of the other results were omitted from the sample, so the highest values are more common in it than they were.

Target: RUNX1 (UniProt Q01196)
Experiment: RUNX1 binding intensity (PBM fluorescence), RUNX1 alone (arbitrary fluorescence units); higher = stronger binding
Settings: RUNX1 concentration 2 nM; ETS1 concentration 0 nM
Description: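 gcPBM on 36-bp genomic-derived probes (partner site mutated) containing one RUNX1 site and no ETS1 site. Recombinant human RUNX1 (2 nM) was incubated alone or with ETS1 (25 nM) and detected by anti-RUNX1 antibody fluorescence. Values are medians over 4 replicate spots (not normalised). The probes sit in constant array flanks that are not printed.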

Sequence of RUNX1 (Q01196 whole entry): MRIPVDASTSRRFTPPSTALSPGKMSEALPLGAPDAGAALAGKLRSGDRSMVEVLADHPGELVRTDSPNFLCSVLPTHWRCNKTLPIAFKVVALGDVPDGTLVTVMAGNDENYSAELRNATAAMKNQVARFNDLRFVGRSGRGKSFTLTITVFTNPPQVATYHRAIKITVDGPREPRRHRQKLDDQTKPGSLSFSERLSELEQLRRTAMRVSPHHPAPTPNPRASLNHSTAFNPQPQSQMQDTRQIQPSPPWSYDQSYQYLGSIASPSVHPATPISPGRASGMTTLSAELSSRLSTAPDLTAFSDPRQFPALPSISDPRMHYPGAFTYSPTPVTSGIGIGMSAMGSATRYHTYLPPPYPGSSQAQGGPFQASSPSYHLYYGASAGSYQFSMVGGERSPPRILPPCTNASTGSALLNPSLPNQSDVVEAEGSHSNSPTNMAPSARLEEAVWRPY

Going from GCCCCTCTTTCTGACTCACACAACCGCCTCTAGTCT to TTGTGGTAGGGAAATCCACTTACCCCCTCCTCATGT, the RUNX1 binding intensity falls from 1540 to 808.

Going from TGTGGCAACCACAGCCCCAAAACAAAGAGGAGACAC to AGCTGAGGTCGCGGTGCAGCAGCAGCAAACGTGATA, the RUNX1 binding intensity falls from 1040 to 1010.

Compared with CCACTAGCAGCAAAACGGGCCGAGGGACCGCAAGCA, AACTTGTGGGGTTTTCTTCTGATCTTGCTCCCCGCT is higher in RUNX1 binding intensity: 821 for the first, 998 for the second.

Going from GAAACCACAACCTACCCCAGCCTTACTTTCGGGCGC to CCATTCTTACGGTGGAGATGGCTGCGGCCGTGGCGG, the RUNX1 binding intensity falls from 3300 to 815.

Compared with TCAAGAAAACAGTAAACTCTCAAAACCAAGTTCTGA, GCAATCTTGACCACAACATGGAGACAGGCAATCAAA is higher in RUNX1 binding intensity: 736 for the first, 1540 for the second.

Compared with TAGGTCTGTGGGTGACGTCTGTTTACTGTGATTGAA, ACGTCTGTTTACTGTGATTGAAACCGCAAGAAGAAG is higher in RUNX1 binding intensity: 842 for the first, 9630 for the second.

Compared with CATTCATGTGGCTTATAGGCACACCCTGCCTGCCTA, GAGGCGTTGCCGCCTCCTTTTCGCGGTTGCCTTCTC is higher in RUNX1 binding intensity: 824 for the first, 988 for the second.

Going from TCCTCCGTTCCCGTAGTTCCGAGTTGCGGTTTCTCC to CCCCTTGCCGTTCTCCGAAAGTGCGCGGGTTGGAGC, the RUNX1 binding intensity falls from 7620 to 868.

First: TGCTTCCCTTCAGTGCCGACAGCGAAAACCGCTGCC
Second: GTCGCCGGGATCACCGCAAACGCTTGCTGCTTGCGC
The RUNX1 binding intensity of the first is lower: 795 for the first, 1190 for the second.

First: AGCCGTGGTCAGCAGCAGCACGACTGCCGCCTCCGC
Second: AACTGGGCTGAAAGAACGGCTAACCGCAAGCTGCCG
The RUNX1 binding intensity of the first is lower: 770 for the first, 13200 for the second.

First: GCAACCGCACTCCGAAAGCTCTGGGCCTGAAGAGTC
Second: TTGATAGCAAACCACACTCGGCACAGAAAGGAGAAC
The RUNX1 binding intensity of the first is lower: 943 for the first, 1020 for the second.

First: GGCGCCTCTTTGCGCCCCCGCCCACAATCGAGCGCA
Second: GGTGGACCTGTGGTTTGCAACACAGAAAGAGACTAT
The RUNX1 binding intensity of the first is lower: 826 for the first, 1640 for the second.

Compared with CCTTTGTTGTGGTTTTTGCAGAAAGAGAAGGGTTAG, GGTGGACCTGTGGTTTGCAACACAGAAAGAGGTGGC is lower in RUNX1 binding intensity: 10600 ± 540 for the first, 1580 for the second.

Going from CACCTTTGTTGTGGTTTGTAAACGGAGACAAAAACA to TGACGGCTGCACGGGCGCAGCGGCGGCCCGCAGGGG, the RUNX1 binding intensity falls from 1460 to 736.

Going from CTGCCTGCCCCACAGCATGCAGGGACAGGCAGTGGG to CGGCCCCCGGGGTGGTTAGCGCTTACGGGGTCGAAG, the RUNX1 binding intensity rises from 633 to 714.

Compared with GCCGATGAGGAGGTGAGGGCCAACCACACTGCTCAG, AGAGTCTTTTTTACTGAGCGTTTGCGGTTTTGACTT is higher in RUNX1 binding intensity: 870 for the first, 8560 for the second.

Compared with AGTGCTGTGGTTTGACTTTGTTTTTACTGTAGCCAG, TCAGAACTTGGTTTTGAGAGTTTACTGTTTTCTTGA is lower in RUNX1 binding intensity: 1880 for the first, 785 for the second.

With GGTCTGGAGGACGTTTGCAGCTGCTGTGGGTGGTGG the RUNX1 binding intensity was 787.
